Source: PubChem (several laboratories)
A selection: hits, their analogues and other compounds. The true share with any hit is near 27%.
CYP2C9 activ: human CYP2C9 activators, primary screen, biochemical, luminescence; AID 1024, 2008; Cytochrome P450 2C9 (Homo sapiens), P11712; 1.4% of 96,000 active; activation factor at 5 µM; recombinant CYP2C9, luciferin-H conversion; active compounds read high; factor 1 = untreated enzyme, 0 = blocked;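 active = activation factor of 2 or more for CYP2C9 at a 5 µM dose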;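 note: 0 = sulfaphenazole-blocked wells and 1 = vehicle-only wells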
sEH inhibitor: soluble epoxide hydrolase inhibitors, primary screen, biochemical, human sEH; recombinant human sEH enzymatic activity assay; Bifunctional epoxide hydrolase 2 (Homo sapiens), P34913; AID 707, 2007; inhibition, % at 2 µM; 0.34% of 91,000 active; in the data active = inhibition above about 80%
Target sequence (P34913 whole entry, looked up): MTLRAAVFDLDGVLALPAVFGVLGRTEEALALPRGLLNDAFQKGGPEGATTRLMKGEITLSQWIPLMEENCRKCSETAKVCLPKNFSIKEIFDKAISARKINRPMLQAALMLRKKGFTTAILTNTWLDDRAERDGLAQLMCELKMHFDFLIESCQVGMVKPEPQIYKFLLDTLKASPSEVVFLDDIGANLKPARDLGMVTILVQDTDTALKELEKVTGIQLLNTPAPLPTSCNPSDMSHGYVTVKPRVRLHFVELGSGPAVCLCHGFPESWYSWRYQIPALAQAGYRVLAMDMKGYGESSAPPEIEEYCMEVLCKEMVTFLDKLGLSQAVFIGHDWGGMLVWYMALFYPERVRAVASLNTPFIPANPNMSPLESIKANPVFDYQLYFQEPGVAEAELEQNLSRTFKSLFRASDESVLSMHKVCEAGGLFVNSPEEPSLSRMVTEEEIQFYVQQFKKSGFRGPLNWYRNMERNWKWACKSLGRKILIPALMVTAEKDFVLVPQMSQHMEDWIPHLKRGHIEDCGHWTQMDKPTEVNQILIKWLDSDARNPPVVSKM
CYP2C19 inh: blockers of cytochrome P450 2C19 activity – biochemical, luminescence, ADME assay, primary screen. inhibition, % at 5 µM. 21% of 96,000 active. P33261. CYP2C19 Supersomes, luciferin-H EGE luminescence, 30 min;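 active = CYP2C19 inhibition above a set limit at 5 µM in the primary screen, cut at about 50% in these data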;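 note: plate controls were negative control wells for no effect and 2.5 mM tranylcypromine positive control for full effect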
sEH act: soluble epoxide hydrolase activators, primary screen, biochemical, human sEH; purified human sEH enzymatic activity, activator screen; activation, % at 2 µM; 0.04% of 91,000 active; Bifunctional epoxide hydrolase 2 (Homo sapiens), P34913; in the data active = activation above about 37%
CYP2C9 inhib: blockers of cytochrome P450 2C9 activity – biochemical, luminescence, ADME assay, primary screen. CYP2C9 Supersomes, luciferin-H conversion. inhibition, % at 5 µM. AID 777, 2007. P11712. 20% of 96,000 active;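 active = blocking of liver enzyme CYP2C9 beyond about 50% at 5 µM, limit read from the data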
CYP2C19 act: human CYP2C19 activators, primary screen, biochemical, luminescence | Cytochrome P450 2C19 (Homo sapiens), P33261 | recombinant CYP2C19, luciferin-H EGE luminescence; active compounds read high; 0 = fully inhibited enzyme, 1 = untreated enzyme | activation factor at 5 µM | 96,000 tested, under 10 active | AID 1025, 2008;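 active = activation factor of at least 2 at 5 µM in the primary screen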;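 note: 0 = wells with 2.5 mM tranylcypromine and 1 = vehicle-only wells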
Starred values were filed as active, the others as inactive; . = no result given.

SMILES	CYP2C9 activ	sEH inhibitor	CYP2C19 inh	sEH act	CYP2C9 inhib	CYP2C19 act
CCc1cc2c(=O)c(-c3cnn(-c4ccccc4)c3)c(C)oc2c(CN2CCCCC2)c1O	0.7	1	46	-1	28	0.5
COc1ccc(OCC(=O)Nc2sc3c(c2C(=O)NCC2CCCO2)CCC3)cc1 (stereo not drawn)	0	0	70*	3	95*	0.3
COC(=O)Cc1ccc(NC(=S)NCCCO)cc1	0.9	3	9	-1	13	0.9
O=C1CC(N2CCC(O)(c3ccc(Cl)cc3)CC2)C(=O)N1Cc1ccc(N2CCCC2=O)cc1 (stereo not drawn)	0.5	3	80*	-2	48	0.2
CCOC(=O)CSc1nc2ccccc2c(=O)n1CC1CCCO1 (stereo not drawn)	0.8	-2	14	2	21	0.9
CCCCCOc1ccc(NC(=O)C(=O)NCCCn2ccnc2)cc1	0.2	-5	89*	3	83*	0.1
CCN(CC)CCN1C(=O)c2ccccc2NC1c1ccc(C)cc1 (stereo not drawn)	1.3	-11	0	7	-27	1
CCN(CC)S(=O)(=O)c1cc(C(=O)Nc2ccncc2)ccc1Cl	0	14	100*	-14	100*	0
CN1CCN(c2ccc([N+](=O)[O-])c(-n3nc(-c4ccccc4)c4ccccc4c3=O)c2)CC1	0.5	-9	20	9	45	0.8
CCC(=O)Nc1sc(C(=O)OC)c(C)c1C(=O)OC	0.9	.	16	.	9	0.8
Cc1cc(C)nc(NC(=O)c2c(-c3c(Cl)cccc3Cl)noc2C)n1	0.8	-21	0	20	15	1
O=C(NC1CCCCCCC1)C1CCCN(S(=O)(=O)c2cnc[nH]2)C1 (stereo not drawn)	0.5	56	87*	-56	55*	0.1
CC(=O)N1CCN(S(=O)(=O)c2ccc(C)cc2)C1C(C)C (stereo not drawn)	1	-14	69*	16	1	0.3
CC1(C)Cc2c(c(-c3ccccc3)nc(N3CCOCC3)c2C(N)=O)CO1	0.8	0	-1	3	23	1
CN(CC(=O)NCc1ccc(Cl)cc1)S(=O)(=O)c1cccc2nsnc12	0.8	-4	82*	4	20	0.2
CCCCn1c(=O)[nH]c(=O)c2c1nc(CN1C(=O)c3ccccc3S1(=O)=O)n2CCC	0	5	80*	-3	98*	0.2
CC(=O)c1cccc(N(C(=O)c2cnccn2)C(C(=O)NCc2ccccc2)c2ccco2)c1 (stereo not drawn)	0.8	-3	53*	7	23	0.5
CCOc1cc(C)c(S(=O)(=O)Nc2ccc(F)cc2)cc1C	0	-7	100*	6	97*	0
COc1ccc(N(CC(=O)NCCC2=CCCCC2)S(C)(=O)=O)cc1OC	1.4	6	9	-6	-36	0.9
Cc1c(NC(=O)CSc2nc3ccccc3s2)c(=O)n(-c2ccccc2)n1C	1	-13	9	10	2	0.9
CCCCc1ccc(S(=O)(=O)NCCc2ccncc2)cc1	0.3	-5	100*	3	68*	0
CCOC(=O)C(CC)(CC)C(=O)/C=C/c1ccc(Br)cc1	0.8	-1	14	3	20	0.9
Cc1noc(C)c1COC(=O)CCCc1c[nH]c2ccccc12	0.2	.	93*	.	81*	0.1
CCSc1nnc(-c2ccncc2)o1	.	4	.	0	.	.
Cc1c(SCCO)c(=O)[nH]c2cc3c(cc12)OCO3	1	12	3	-11	2	1
SMILES	CYP2C9 activ	sEH inhibitor	CYP2C19 inh	sEH act	CYP2C9 inhib	CYP2C19 act
COc1ccc(CCNc2oc(COc3ccccc3Cl)nc2C#N)cc1OC	.	-8	.	7	.	.
CCOc1ccc2nc(NC(=O)Nc3ccccc3)sc2c1	0.9	11	3	-12	15	1
CC(=O)c1cc(C(c2csc(C(C)=O)c2)c2csc(C(C)=O)c2)cs1	.	5	.	-4	.	.
CC1=NN(c2ccccc2)C(=O)C1C(=O)c1ccc(Cl)cc1 (stereo not drawn)	0.1	-1	-4	0	93*	1
COc1ccc2c(c1)CCc1c(C(=O)NCCCn3ccnc3)noc1-2	0.3	-2	82*	1	69*	0.2
CCCCOC(=O)CCc1nc2ccccc2[nH]1	1.1	4	50*	-2	-6	0.5
CCn1c(=O)cc(SCC(=O)N2CCN(c3ccccc3F)CC2)c2ccccc21	2.2*	-15	41	18	-121	0.6
O=C(NCc1ccccc1)C(c1ccco1)N(C(=O)c1cnccn1)c1ccc(F)cc1 (stereo not drawn)	1	-4	39	8	-2	0.6
CC(NC(=O)COc1ccc(/C=N/NC(=O)C(=O)Nc2ccccc2Br)cc1)c1ccccc1 (stereo not drawn)	0.3	2	47	0	69*	0.5
COc1ccccc1OCc1ccc(C(=O)N(C)C)o1	1	-14	20	16	4	0.8
COc1ccc(S(=O)(=O)N2CCCCC2)cc1	1.4	8	28	-7	-41	0.7
O=C(NCCc1ccccc1)c1ccc(Cl)nc1	.	6	.	0	.	.
O=C(NCCCn1ccnc1)c1cn(-c2ccccc2)nc1-c1ccc(F)cc1	0	5	96*	-5	100*	0
COc1cc(C2NC(=O)C(C#N)=C(S)N2c2ccc(C)cc2)ccc1OC(C)C (stereo not drawn)	0.9	-8	2	10	13	1
CCS(=O)(=O)n1nc(-c2ccccc2)cc1N	0.9	-11	67*	8	7	0.3
Cn1cnnc1SCCC(=O)Nc1ccc(Cl)cc1	.	7	.	-5	.	.
CCOC(=O)c1c(-c2cccs2)csc1NC(=O)CCCC(=O)O	0.6	0	1	1	40	1
Cc1ccc(N2CC(C(=O)NCC3CCCO3)CC2=O)cc1Cl (stereo not drawn)	2.6*	.	2	.	-162	1
COc1ccc(-c2nn(C)c(=O)c3ccccc23)cc1NC(=O)Cn1nc(C)c2ccccc2c1=O	0.4	-1	30	0	58*	0.7
O=C(Oc1cccc(Oc2ccccc2)c1)N1CCOCC1	1	-14	63*	13	0	0.4
CC(C)OC(=O)N(C)c1ccc(C(O)(C(F)(F)F)C(F)(F)F)cc1	0.2	-7	85*	7	75*	0.1
CCSC1(SCC)N=C(N)C2(C#N)C(c3ccccc3)NC(C)=C(C)C12C#N (stereo not drawn)	0.9	.	17	.	5	0.8
Cc1c(N=C2C(=O)Nc3ccccc32)c(=O)n(-c2ccccc2)n1C	1.1	-16	-2	19	-11	1
CCOC(=O)c1cnc(-n2nc(C)cc2C)nc1NCc1ccccc1	0.3	-17	37	16	68*	0.6
CCCCOC(=O)CSC1=C(C#N)C(c2ccccc2OCC)C(C#N)C(=O)N1 (stereo not drawn)	0.2	-17	50	16	79*	0.5
